Giardia FBPA inh – blocks Giardia fructose-bisphosphate aldolase activity | A8B2U2 | purified Giardia FBPA | 290,000 compounds, 0.71% hits | AID 2451 | Potency, µM (doses to about 59.6 µM), for the others: top-dose activity, negative = inhibition, most hits filed as inhibitors; note: potency is the fitted concentration of half-maximal effect; nearly all actives have a fitted effect of over 55% in size
Target sequence (A8B2U2 whole entry, looked up): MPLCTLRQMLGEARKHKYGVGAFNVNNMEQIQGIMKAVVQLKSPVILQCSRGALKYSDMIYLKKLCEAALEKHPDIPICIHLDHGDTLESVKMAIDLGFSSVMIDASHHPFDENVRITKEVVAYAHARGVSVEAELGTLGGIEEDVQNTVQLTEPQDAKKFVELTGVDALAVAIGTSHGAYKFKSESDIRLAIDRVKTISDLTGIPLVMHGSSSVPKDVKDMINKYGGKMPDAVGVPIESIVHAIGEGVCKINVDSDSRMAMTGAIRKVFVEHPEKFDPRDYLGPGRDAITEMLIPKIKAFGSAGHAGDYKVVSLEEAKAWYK
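40 nM FBPA preincubated 10 min at RT with compound (up to 57.5 uM final), then substrate plus GAPDH/TPI/NAD/arsenate coupling and diaphorase/resazurin added. Fluorescence read after 20 min at RT, 525/598 nm.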
RE007 growth inh – less growth of the S. pombe RE007 Vpr strain; S. pombe RE007 Vpr strain, BacTiter-Glo ATP luminescence, 24 h; Potency, µM (doses to about 92.2 µM), for the others: top-dose activity change, negative = less growth, actives largely listed as inhibitors; 360,000 compounds, 0.21% hits; active = well fitted falling curve with a large enough effect; inconclusive = small, poorly fitted or top-dose-only effect; inactive = no such curve, though single readings can be large or run the other way; note: potency is the fitted concentration of half-maximal effect; nearly all actives have a fitted effect of over 50% in size
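Fission yeast strain RE007, carrying one chromosomally integrated HIV-1 vpr copy, was seeded at OD 0.01 in PMG+AL medium with 23 nL pinned compound. After 24 h at 30 °C and 99% humidity, viability was read by BacTiter-Glo luminescence.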
Tb PYK inh – inhibitors of Trypanosoma brucei pyruvate kinase. TbPYK enzyme, Kinase-Glo Plus ATP luminescence, 45 min. Potency, µM (titrated, usually from 76.8 µM), inactives show at the top dose activity, negative = inhibition, usual class: inhibitors. 410,000 compounds, 0.12% hits. Q57TT1; note: potency is the fitted concentration of half-maximal effect; nearly all actives have a fitted effect of over 50% in size
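Screened from lowest to highest concentration, compounds were pinned into TbPYK/substrate mixtures, and ADP (130 uM final) was added. Plates sat at room temperature for 45 min prior to Kinase-Glo Plus detection by luminescence.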
Sm TGR inh – inhibitors of Schistosoma mansoni thioredoxin glutathione reductase; purified TGR, DTNB reduction, TNB absorbance 405 nm; Potency, µM (series often up to 114 µM), for the others: at the highest dose activity change, negative = inhibition, usual class: inhibitors; 360,000 compounds, 3% hits; AID 485364; note: potency is the fitted concentration of half-maximal effect; nearly all actives have a fitted effect of over 60% in size
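Kinetic colorimetric format: TGR-catalysed, NADPH-driven DTNB reduction monitored via TNB absorbance. Enzyme dispensed at 20 nM; compound exposure 15 min at room temperature before reaction start.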
FMDV inh – antivirals against foot and mouth disease virus; FMDV antiviral cell-based qHTS; Potency, µM (highest dose often 57.9 µM), for the others: at the highest dose activity change, negative = inhibition, hits mostly inhibitors; 410,000 compounds, 1.2% hits; AID 1159524; calls by dose curve; tested in HEK293T cells; note: read-out not given here; potency is the fitted concentration of half-maximal effect; nearly all actives have a fitted effect of over 45% in size
HCMV antiviral – human cytomegalovirus inhibition; HFF cells, HCMV-luciferase reporter, 72 h; hits give low values; activity change, negative = inhibition, % at 57.5 µM; 410,000 compounds, 4.5% hits; in the data active = activity change below about -60%; inconclusive = no clear call, values can overlap the other calls; inactive = above about -39%
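After 16 h attachment at 37C, HFF cells received test compound and HCMV-luciferase (1 PFU/cell); reporter luminescence read 72 h later, data normalized against buffer-only and known inhibitor Salinomycin.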
* = called active by the depositor; ? = inconclusive; · = no result given; ! = repeats disagree; [ ] = another dose, or the depositor's remark. Only some compounds are listed: those with a hit (about 7.7% of all), similar ones and a draw of the others. Unless noted, calls come from the whole dose curve; as a rule, active = well fitted curve in the direction sought with a large enough effect; inconclusive = small, poorly fitted or top-dose-only effect, or another doubt; inactive = no such curve, though single readings can be large; an effect the other way counts as inactive or inconclusive. % is set by controls: 0 for no effect and ±100 for the full control effect.

SMILES	Giardia FBPA inh	RE007 growth inh	Tb PYK inh	Sm TGR inh	FMDV inh	HCMV antiviral
COC(=O)Cc1ccc(NC(=S)NC2CC2)cc1	1%	-13%	-7%	45µM*	-7%	48
Cc1ccc(CSc2nnc(SCC(=O)N/N=C/c3ccc(C(=O)O)cc3)s2)cc1	15%	-10%	0%	-7%	-9%	-66*
COc1ccc2cc(-c3nc(Cl)c4c5c(sc4n3)CCCC5)c(=O)oc2c1	·	·	-5%	-8%	19%	14
C=C(c1ccc2cc(OC)ccc2c1)[C@H](C#N)C1CCCC1	·	·	·	·	·	-22
O=C1Nc2ccccc2N=C(c2ccccc2)C1N1CCOCC1 (stereo unspecified)	-8%	-6%	5%	1%	-22%	62
Cc1nc(C)c(C(=O)NCc2nc(-c3cccc(NC(=O)c4ccccn4)c3)oc2C)s1	·	·	·	·	-21%	·
O=C(N/N=C/c1sc(N2CCOCC2)nc1-c1ccccc1)c1ccccc1F	0%	1%	-2%	4%	?	·
O=C1CC(N2CCC(c3nc4ccccc4o3)CC2)C(=O)N1c1ccc(Cl)c(C(F)(F)F)c1 (stereo unspecified)	-3%	28µM*	-3%	14µM*	·	-1
CN(C)Cc1c(O)ccc2c1O/C(=C\C=C\c1ccccc1)C2=O	-8%	-6%	0%	11µM*	-18%	-65*
COc1ccc2cc3c(N)nn(C(=O)c4ccc(F)cc4)c3nc2c1	3%	-7%	1%	-11%	-24%	-87*
CCc1nn(CC(=O)NCCOC)c(=O)c2cc3cc(F)ccc3n12	·	·	2%	-4%	-8%	-4
CCCCNC(=O)c1cnc2c(-c3ccc(OCC)c(OCC)c3)c(C)nn2c1-c1ccccc1	·	·	2%	2%	?	-1
O=C(NC1CC1)c1ccc(CSCc2cccc(F)c2)o1	-8%	4%	-4%	35µM*	1%	50
CSc1ccc(-c2cc(=O)c3ccccc3o2)cc1	-5%	?	-1%	0%	21%	-72*
Cc1ccc2c(c1)sc1nc(-c3cc4ccccc4oc3=O)cn12	·	·	-7%	?	0.32µM*	-79*
CCCCC(=O)NC(c1ccc(N(C)C)cc1)c1ccc2cccnc2c1O (stereo unspecified)	2%	-18%	-8%	-23%	10%	-102*
N#C/C(=C\c1ccc([N+](=O)[O-])o1)C(=O)Nc1ccc(F)cc1	?	?	-10%	·	?	-78*
O=S(=O)(CCN1C=CC(C(F)(F)F)=NCC1)c1ccc(Cl)cc1Cl	0%	-15%	4%	25µM*	-19%	-21
Cc1ccc2cccc(OCC(=O)NCc3ccco3)c2n1	-6%	-4%	0%	45µM*	6%	-29
Cc1ccc(Cl)cc1N1CCN(C(=O)C2CCN(S(=O)(=O)c3cccnc3)CC2)CC1	-1%	20%	4%	-6%	16µM*	-30
COc1ccc(N2CCN(C(=O)c3ccc(C)c(NC(=O)c4ccco4)c3)CC2)cc1	·	-17%	-6%	1.8µM*	-25%	12
Cc1cnc([N+](=O)[O-])n1CCOC(=O)NC(=O)c1ccc(C(F)(F)F)cc1	0%	-3%	7%	1%	-9%	39
Cc1c(O)ccc2c(CN3CCN(Cc4ccccc4)CC3)cc(=O)oc12	-6%	-10%	-15%	5%	?	-62*
Oc1c(Cl)cc(Cl)c2cccnc12	?	?	-8%	16µM*	?	-99*
O=c1c2ccccc2nc(/C=C/c2cc(Br)ccc2O)n1CCO	·	-10%	0%	·	?	-98*
COc1cc(CN(C(C)=O)c2ccccc2C(=O)O)ccc1[N+](=O)[O-]	·	-8%	-1%	·	-6%	-63*
Cc1ccc(-c2ccnc(-n3ncc(C(=O)NCCN4CCOCC4)c3C3CC3)n2)o1	·	·	·	·	-21%	·
CC(=O)N1CCc2cc(S(=O)(=O)CCC(=O)NCc3ccc(C)o3)ccc21	-14%	-2%	-25%	11µM*	-10%	6
CC(=O)Nc1ccc(/C(C)=N/Nc2nc(N3CCOCC3)nc(N3CCOCC3)n2)cc1	2%	4%	-6%	4%	-15%	-22

From PubChem BioAssay
